Assay results published in PubChem BioAssay AID1851 (National Center for Advancing Translational Sciences (NCATS), 2009).
The campaign covered roughly 16,000 compounds. About 5,100 (32%) were called active. About 25% were inconclusive and are not listed. The list shows a part of the results. Unmarked numbers belong to inactive results. The call rests on the fitted dose curve; in most records, active means well fitted curve in the direction sought with a large enough effect; inconclusive means small, poorly fitted or top-dose-only effect, or effect the other way; inactive means no such curve, though single readings can be large or run the other way.

Target: Cytochrome P450 3A4 (Homo sapiens) (UniProt P08684)
Assay: Cytochrome panel assay with activity outcomes
Settings: recombinant CYP, pro-luciferin dealkylation, luminescence, p450-cyp3a4; series mostly up to 57.1 µM
On the % scale 0 is the no-effect control and ±100 the full control effect.

Cytochrome P450 3A4 (Homo sapiens), sequence (P08684 whole entry, looked up): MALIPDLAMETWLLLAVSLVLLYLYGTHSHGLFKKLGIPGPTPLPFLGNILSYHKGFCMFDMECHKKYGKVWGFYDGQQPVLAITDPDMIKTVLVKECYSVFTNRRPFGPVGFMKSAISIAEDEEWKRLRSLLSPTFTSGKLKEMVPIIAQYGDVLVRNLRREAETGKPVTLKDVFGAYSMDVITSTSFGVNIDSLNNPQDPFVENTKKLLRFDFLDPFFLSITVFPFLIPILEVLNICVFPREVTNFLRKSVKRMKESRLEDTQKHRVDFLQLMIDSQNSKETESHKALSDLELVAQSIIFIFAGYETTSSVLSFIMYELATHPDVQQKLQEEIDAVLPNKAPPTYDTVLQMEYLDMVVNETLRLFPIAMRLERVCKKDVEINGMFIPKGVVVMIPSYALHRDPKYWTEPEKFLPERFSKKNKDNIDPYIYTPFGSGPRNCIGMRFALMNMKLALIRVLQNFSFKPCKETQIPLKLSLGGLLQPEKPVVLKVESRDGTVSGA

**Q.** How did the activity, negative = inhibition turn out when `CCN1C(=O)[C@H]2[C@H]3[C@H](O)[C@H](O)C/C(=N/NC(=O)OCc4ccccc4)[C@@H]3CC[C@@H]2C1=O` was run?
**A.** Its activity, negative = inhibition is -8.99% [at 11.4 µM].

**Q.** `NC(=O)[C@@H]1CCCN1Cc1ccc2c(c1)OCO2` was tested. Which activity, negative = inhibition did it give?
**A.** Its activity, negative = inhibition is -37.8% [at 11.4 µM].

**Q.** For `CCOC(=O)[C@H](CCc1ccccc1)N[C@@H](C)C(=O)N1CCC[C@H]1C(=O)O`, which AC50 is on record?
**A.** The AC50 was “inactive”.

**Q.** For `CCOC(=O)Cc1cc(=O)n2[nH]c(C)c(C#N)c2n1`, which AC50 is on record?
**A.** Its AC50 is “inactive”.

**Q.** For `COc1ccc(C(=O)NCS(=O)(=O)c2ccc(C)cc2)cc1`, which AC50 is on record?
**A.** The AC50 was 14.1 µM (active).

**Q.** For `COC(=O)N1CCC2(CCN(C(=O)Nc3ccccc3)CC2)CC1`, which AC50 is on record?
**A.** The AC50 was “inactive”.

**Q.** `CC1(C)O[C@@H]2O[C@H]([C@H](O)CO/N=C3/[C@H]4O[C@@H]4[C@@H](O)[C@H]4[C@H]3CCn3c(=O)n(-c5ccccc5)c(=O)n34)[C@@H](O)[C@@H]2O1` was tested. Which activity, negative = inhibition did it give?
**A.** Its activity, negative = inhibition is -8.83% [at 11.4 µM].

**Q.** Which AC50 does the source give for `O=C(c1cccs1)N1CCN(C(=O)C(c2ccccc2)c2ccccc2)CC1` here?
**A.** Its AC50 is “inactive”.

**Q.** With `C=CCn1c(SCC(=O)NC2CCCCC2)nnc1C1CCCCC1` as the compound, how does the AC50 read?
**A.** Its AC50 is 8.91 µM (active).

**Q.** How did the AC50 turn out when `COC(=O)[C@@]1(Cc2ccc(OC)cc2)[C@H]2c3cc(C(=O)N4CCCC4)n(Cc4cc(F)cc5c4OCOC5)c3C[C@H]2CN1C(=O)c1ccccc1` was run?
**A.** The AC50 was 2.51 µM (active).

**Q.** How did the AC50 turn out when `COc1cc(C(=O)NCc2cccc3ccccc23)cc(Cl)c1OC` was run?
**A.** The AC50 was 10 µM (active).

**Q.** For `CCc1cccc2nc3c(c([Si](C)(C)C)c12)Cn1c-3cccc1=O`, which AC50 is on record?
**A.** The AC50 was 12.6 µM (active).

**Q.** With `CCOc1ccc(NC(=O)c2ccc(OC)cc2)cc1` as the compound, how does the AC50 read?
**A.** The AC50 was “inactive”.

**Q.** For `CN(C)Cc1ccccc1-c1ccc2ncnc(N3CCOCC3)c2c1`, which AC50 is on record?
**A.** The AC50 was 20 µM (active).

**Q.** For `FC(F)(F)c1cc(C(F)(F)F)c2ccc(N/N=C/c3cccc(Cl)c3)nc2n1`, which AC50 is on record?
**A.** The AC50 was “inactive”.

**Q.** For `CCCCOC(=O)C1=C(C)Nc2ncnn2C1c1cc(OC)ccc1OC` (centres undefined), which AC50 is on record?
**A.** Its AC50 is 7.08 µM (active).

**Q.** `CO[C@@H](NC(N)=O)C(=O)O` was tested. Which activity, negative = inhibition did it give?
**A.** The activity, negative = inhibition was -10.7% [at 11.4 µM].

**Q.** With `CC(C)(C)NC[C@H](O)COc1cccc2c1CCCC2=O` as the compound, how does the AC50 read?
**A.** The AC50 was “inactive”.

**Q.** How did the AC50 turn out when `NNC(=O)CCc1ccc2ccc3ccccc3c2c1` was run?
**A.** Its AC50 is 0.398 µM (active).

**Q.** With `Nc1ccc(Oc2ccc3nc(-c4ccccc4)c(-c4ccc([N+](=O)[O-])cc4)nc3c2)cc1` as the compound, how does the AC50 read?
**A.** Its AC50 is 3.55 µM (active).

**Q.** `Cc1noc(C)c1C(=O)N1CCC2(CCN(Cc3ccccc3)CC2)CC1` was tested. Which AC50 did it give?
**A.** Its AC50 is “inactive”.

**Q.** Which AC50 does the source give for `Cc1ccc(/C=N\Nc2nc3ccc(Cl)cc3[nH]2)o1` here?
**A.** The AC50 was 8.91 µM (active).

**Q.** With `COc1ccccc1CCn1c(=O)c(-c2ccc(Cl)cc2)nc2cncnc21` as the compound, how does the AC50 read?
**A.** Its AC50 is 3.98 µM (active).

**Q.** How did the activity, negative = inhibition turn out when `CC(C)CO/N=C1/[C@H]2O[C@@H]2[C@@H](O)[C@H]2[C@H]1CCn1c(=O)n(-c3ccccc3)c(=O)n12` was run?
**A.** The activity, negative = inhibition was -14% [at 11.4 µM].

**Q.** How did the AC50 turn out when `CCCC/C=C/C(NC(=O)c1cccs1)c1ccccc1` (centres undefined) was run?
**A.** Its AC50 is 12.6 µM (active).

**Q.** `CC(C)Oc1ccc2ccccc2c1C=O` was tested. Which activity, negative = inhibition did it give?
**A.** The activity, negative = inhibition was 6.45% [at 2.29 µM].

**Q.** With `Nc1nc(Cl)cc(NCCO)n1` as the compound, how does the activity, negative = inhibition read?
**A.** Its activity, negative = inhibition is -4.92% [at 11.4 µM].

**Q.** With `O=C(O)C1(Nc2ccc(Cl)cc2)CCCC1` as the compound, how does the activity, negative = inhibition read?
**A.** The activity, negative = inhibition was -9.17% [at 11.4 µM].

**Q.** `CCN[C@@H]1C[C@H](C)S(=O)(=O)c2sc(S(N)(=O)=O)cc21` was tested. Which AC50 did it give?
**A.** The AC50 was “inactive”.

**Q.** For `CC(=O)c1cnc2c(C(=O)O)cnn2c1C`, which AC50 is on record?
**A.** Its AC50 is “inactive”.

**Q.** Which AC50 does the source give for `O=C1NCCCC1C(=O)Nc1ccccc1C(F)(F)F` (centres undefined) here?
**A.** Its AC50 is “inactive”.

**Q.** `C[C@@H](C(=O)NCCc1c[nH]c2ccccc12)[C@H]1C[C@]1(C)[C@H](NC(=O)OCc1ccccc1)c1ccccc1` was tested. Which AC50 did it give?
**A.** Its AC50 is 1.58 µM (active).

**Q.** How did the AC50 turn out when `CCNc1ncc2nc(-c3ccc(Cl)cc3)c(=O)n(C[C@H]3CCCO3)c2n1` was run?
**A.** Its AC50 is “inactive”.

**Q.** Which AC50 does the source give for `O=C(CSc1ccccc1)Nc1ccc(NC(=O)c2ccco2)cc1` here?
**A.** Its AC50 is “inactive”.

**Q.** How did the AC50 turn out when `COc1ccc(-n2ccnc2SCC(=O)Nc2ccc(OC)cc2OC)cc1` was run?
**A.** The AC50 was 3.98 µM (active).

**Q.** `CCOC(=O)COc1c(OC)cc(Cl)cc1C1Nc2ccccc2C(=O)N1c1cccc(C)c1` (centres undefined) was tested. Which AC50 did it give?
**A.** The AC50 was 3.98 µM (active).

**Q.** How did the AC50 turn out when `COC(=O)c1cccc(C(=O)Nc2ccc(C)cc2)n1` was run?
**A.** Its AC50 is 12.6 µM (active).

**Q.** With `COCC(=O)N1CCC2(CCN(Cc3ccccc3OC)CC2)CC1` as the compound, how does the AC50 read?
**A.** The AC50 was “inactive”.

**Q.** Which activity, negative = inhibition does the source give for `CO/N=C(\C)CCN1CCCc2nc(C)c(C)cc21` here?
**A.** Its activity, negative = inhibition is -26.4% [at 11.4 µM].

**Q.** For `CCOC(=O)N1CCC(NC(=O)CS(=O)(=O)Cc2nc(-c3cccc(OC)c3)oc2C)CC1`, which AC50 is on record?
**A.** The AC50 was 7.08 µM (active).

**Q.** For `O=C(Nc1cc2c(oc1=O)CCCC2=O)c1ccc(Cl)cc1`, which AC50 is on record?
**A.** Its AC50 is “inactive”.

**Q.** Which AC50 does the source give for `CCOc1ccc(C(C)=O)cc1N1C(=O)C2C(C1=O)C1C=CC2C12CC2` (centres undefined) here?
**A.** Its AC50 is “inactive”.

**Q.** For `O=C(O)[C@@H]1Cc2c([nH]c3ccccc23)[C@@H](CCCCO)N1`, which activity, negative = inhibition is on record?
**A.** The activity, negative = inhibition was 1.47% [at 11.4 µM].

**Q.** For `COc1ccccc1CN1CC[C@@]2(CCCN(C(=O)c3c(C)noc3C)C2)C1`, which AC50 is on record?
**A.** Its AC50 is 1.58 µM (active).

**Q.** `Clc1cccc(Nc2ncnc3ccc(Br)cc23)c1` was tested. Which AC50 did it give?
**A.** The AC50 was 14.1 µM (active).

**Q.** With `Cn1c(=O)n(-c2ccc(Cl)cc2)c(=O)c2c3c(sc21)COC(C)(C)C3` as the compound, how does the AC50 read?
**A.** The AC50 was “inactive”.

**Q.** How did the AC50 turn out when `c1cn(-c2ncnc3ccc(-c4ccoc4)cc23)cn1` was run?
**A.** Its AC50 is 0.631 µM (active).

**Q.** How did the AC50 turn out when `CC(C)(O)c1cn(-c2nonc2N)nn1` was run?
**A.** The AC50 was “inactive”.

**Q.** How did the AC50 turn out when `CC(=O)N1CCN(c2ccccc2NC(=O)COc2ccc(Br)cc2)CC1` was run?
**A.** Its AC50 is 4.47 µM (active).

**Q.** With `CC(C)OC(=O)c1cc2ccccc2oc1=O` as the compound, how does the AC50 read?
**A.** Its AC50 is “inactive”.

**Q.** `NC1=NC2(CCCCC2)N=C(Nc2ccc(F)cc2F)N1` was tested. Which AC50 did it give?
**A.** Its AC50 is “inactive”.

**Q.** `Cc1ccccc1-c1cncnc1NC1CCNCC1` was tested. Which AC50 did it give?
**A.** Its AC50 is 15.8 µM (active).

**Q.** For `CCC(=O)n1nc(-c2ccc(OC)cc2)nc1N`, which AC50 is on record?
**A.** The AC50 was “inactive”.

**Q.** How did the activity, negative = inhibition turn out when `CO[C@H]1COC(=O)[C@@H](CCSC)NC(=O)C/C=C\[C@@H](C)[C@H](OC)COC(=O)[C@@H](OCc2ccccc2)/C=C\[C@@H]1C` was run?
**A.** The activity, negative = inhibition was -27.8% [at 11.4 µM].

**Q.** For `CC(C)(C)NC[C@H](O)COc1cccc2[nH]c(=O)[nH]c12`, which AC50 is on record?
**A.** Its AC50 is “inactive”.

**Q.** `CCN(CC)C(=O)N1CCN(C)CC1` was tested. Which activity, negative = inhibition did it give?
**A.** Its activity, negative = inhibition is -0.999% [at 25.6 µM].

**Q.** How did the AC50 turn out when `COC(=O)N1CCC2(CCCN(Cc3ccccc3)C2)CC1` was run?
**A.** Its AC50 is “inactive”.

**Q.** How did the AC50 turn out when `O=C(c1ccco1)N1CCC[C@@]2(CCN(c3ccncc3)C2)C1` was run?
**A.** Its AC50 is 1.26 µM (active).

**Q.** `CCCC(=O)Nc1ccc(C(=O)NNC(=S)NC(=O)c2cccs2)cc1` was tested. Which AC50 did it give?
**A.** Its AC50 is “inactive”.

**Q.** Which AC50 does the source give for `CCOC(=O)C1=C(C)Nc2ncnn2C1c1cccnc1` (centres undefined) here?
**A.** Its AC50 is 11.2 µM (active).

**Q.** `COc1ccccc1CN1CCC2(CCNCC2)CC1` was tested. Which AC50 did it give?
**A.** The AC50 was “inactive”.

**Q.** With `COc1ccccc1-c1nccc(-n2ccnc2)n1` as the compound, how does the AC50 read?
**A.** The AC50 was 1.58 µM (active).

**Q.** For `COc1cccc(NS(=O)(=O)c2ccc3[nH]cc(C(=O)NCCN4CCOCC4)c(=O)c3c2)c1`, which AC50 is on record?
**A.** Its AC50 is 2.82 µM (active).

**Q.** Which AC50 does the source give for `CC(C)C1NC(=S)N(Cc2ccccc2)C1=O` (centres undefined) here?
**A.** Its AC50 is 14.1 µM (active).
